Compound activity: PubChem BioAssay, National Center for Advancing Translational Sciences (NCATS)
RORgamma inh = qHTS for inhibitors of ROR gamma transcriptional activity; AID 2551, 2010; Potency, µM (titrated, usually from 53.6 µM), for the others: top-dose activity change, negative = inhibition, actives largely listed as inhibitors; Drosophila S2 Gal4-RORgamma UAS-luciferase reporter, 20 h; 310,000 tested, 5.4% active; also: nearly all actives have a fitted effect of over 60% in size
Target sequence (P51450 whole entry, looked up, the tested form may be a part): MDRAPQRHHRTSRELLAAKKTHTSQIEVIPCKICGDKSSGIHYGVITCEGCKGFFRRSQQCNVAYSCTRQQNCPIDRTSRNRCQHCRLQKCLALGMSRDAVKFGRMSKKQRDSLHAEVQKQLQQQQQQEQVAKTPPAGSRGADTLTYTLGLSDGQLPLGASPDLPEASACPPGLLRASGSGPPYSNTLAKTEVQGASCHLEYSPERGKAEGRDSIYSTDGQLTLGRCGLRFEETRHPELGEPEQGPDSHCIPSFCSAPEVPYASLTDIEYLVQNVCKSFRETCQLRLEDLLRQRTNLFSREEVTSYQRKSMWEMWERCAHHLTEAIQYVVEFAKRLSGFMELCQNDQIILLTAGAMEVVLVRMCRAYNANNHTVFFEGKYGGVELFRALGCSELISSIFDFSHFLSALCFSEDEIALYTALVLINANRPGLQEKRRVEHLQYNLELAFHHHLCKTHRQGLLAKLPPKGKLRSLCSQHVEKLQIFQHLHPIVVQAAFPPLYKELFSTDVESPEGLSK
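A Gal4/UAS one-hybrid system in insect cells: metallothionein-promoter Gal4–ROR gamma fusion plus Photinus luciferase reporter. Copper sulfate 700 uM final, 20 hr ambient incubation, luminescent detection after 10 min with reagent.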
Luc counter = Counterscreen for Luciferase (Kinase-Glo TM) Inhibition; Kinase-Glo luciferase, ATP luminescence, 8 min; Potency, µM (highest dose often 38.3 µM), for inactives: at the highest dose activity change, negative = inhibition, usual class: inhibitors; 200,000 tested, 0.28% active; also: nearly all actives have a fitted effect of over 60% in size
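Compound is pinned into ATP-containing buffer (10 uM ATP, imidazole pH 7.2, 7 mM MgCl2). Kinase-Glo luciferase reagent is then added. Light output is recorded following an 8-min room-temperature incubation.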
Gal4-VP16 FLuc = VP16 counterscreen qHTS for inhibitors of ROR gamma transcriptional activity | Drosophila S2 Gal4-VP16 UAS-luciferase, luminescence, 20 h | Potency, µM (doses to about 53.6 µM), for the others: top-dose activity, negative = inhibition, most hits filed as inhibitors | 310,000 tested, 3.5% active;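 also: Gal4-VP16 expression switched on by copper sulfate through the metallothionein promoter; nearly all actives have a fitted effect of over 50% in size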
An asterisk follows results filed as active; [ ] = dose if it differs, or a comment. Compounds with a hit are over-represented: about 6.4% of the library has one in this group of screens. Calls follow the shape of the dose curve; as a rule, active = well fitted curve in the direction sought with a large enough effect; inconclusive = small, poorly fitted or top-dose-only effect, or another doubt; inactive = no such curve, though single readings can be large; an effect the other way counts as inactive or inconclusive. % is scaled to controls: 0 for no effect and ±100 for the full control effect; potency is read from the fitted curve at half-maximal effect.

How did Oc1c(C(Nc2ccccn2)c2cccnc2)cc(Cl)c2cccnc12 (stereo not given) do in these assays?
RORgamma inh: 3.98µM*; Luc counter: -1.0%; Gal4-VP16 FLuc: 4.47µM*

Results for COc1ccccc1-n1c(CNC(=O)c2cccs2)n[nH]c1=S ?
RORgamma inh: -22.6%; Luc counter: -1.6%; Gal4-VP16 FLuc: 4.0%

How did COc1ccc2oc(CS(=O)c3ccccc3)c(C(=O)O)c2c1 (stereo not given) do in these assays?
RORgamma inh: -1.2%; Gal4-VP16 FLuc: 3.7%

What do the screens show for `Cc1ccc2[nH]c(O)c(N=NC(N)=S)c2c1`?
RORgamma inh: 20.3%; Gal4-VP16 FLuc: 1.8%

How did CCN(c1ccccc1)S(=O)(=O)c1ccc(Cl)c(NC(=O)CN2C(=O)NC3(CCCC3)C2=O)c1 do in these assays?
RORgamma inh: -28.5%; Gal4-VP16 FLuc: -17.3%

Results for Cc1cccc(NC(c2ccc(O)cc2)c2ccc3ccc(C)nc3c2O)n1 (stereo not given) ?
RORgamma inh: 10µM*; Luc counter: -3.0%; Gal4-VP16 FLuc: -3.6%

What do the screens show for `CSc1ccccc1OCc1cc(C(=O)N(C)C(C)c2nc(C)cs2)no1` (stereo not given)?
RORgamma inh: 21.7%; Gal4-VP16 FLuc: 23.1%

What do the screens show for `CC(C)c1cc(=O)n2[nH]c(SCc3ccccc3)nc2n1`?
RORgamma inh: 14.0%; Gal4-VP16 FLuc: 20.0%

What do the screens show for `COC(=O)C1=C(C)C(c2ccc(OC)cc2)NC(=S)N1` (stereo not given)?
RORgamma inh: 10µM*; Luc counter: -3.0%; Gal4-VP16 FLuc: -3.4%

What do the screens show for `CCOC(=O)OCC1OC(c2ccccc2)C=CC1Oc1ccc(F)cc1C` (stereo not given)?
RORgamma inh: 12.4%[10 µM]; Gal4-VP16 FLuc: 0.3%[10 µM]

Results for N/C(=N\OC(=O)c1ccc([N+](=O)[O-])cc1Cl)c1ccccn1 ?
RORgamma inh: 10µM*; Gal4-VP16 FLuc: 11.2µM*

Results for COc1cc(/C=N/n2c(C3CCCCC3)n[nH]c2=S)ccc1O ?
RORgamma inh: -66.3%; Gal4-VP16 FLuc: -21.8%

How did CCCc1nc2c(=O)n(C)c(=O)nc-2n(C)n1 do in these assays?
RORgamma inh: 1.41µM*; Luc counter: -1.7%; Gal4-VP16 FLuc: 2.82µM*

What do the screens show for `Brc1cccc(-c2cnc3n2CCCCC3)c1`?
RORgamma inh: 0.398µM*; Luc counter: -3.0%; Gal4-VP16 FLuc: 10µM*

How did CN(C)c1ncc2nc(CCc3ccccc3)c(=O)n(Cc3cccs3)c2n1 do in these assays?
RORgamma inh: 10.9%; Gal4-VP16 FLuc: -13.4%

What do the screens show for `CN1CCN(c2ccccc2NC(=O)c2ccc(-c3cccc([N+](=O)[O-])c3)o2)CC1`?
RORgamma inh: -16.5%; Luc counter: -1.2%; Gal4-VP16 FLuc: -29.3%

What do the screens show for `CN(C)c1ccc(-c2ccc3ncnc(N(C)Cc4ccco4)c3c2)cc1`?
RORgamma inh: 4.1%; Gal4-VP16 FLuc: 6.7%

How did Cc1nnnn1CC(=O)Nc1ccccc1[N+](=O)[O-] do in these assays?
RORgamma inh: -14.6%; Luc counter: -4.1%; Gal4-VP16 FLuc: 9.0%

How did COC(=O)[C@H](CCSC)NC(=O)C/C=C\[C@@H](C)CO do in these assays?
RORgamma inh: -6.5%[10 µM]; Gal4-VP16 FLuc: -6.7%[10 µM]

How did O=C1c2ccccc2NC(c2ccc([N+](=O)[O-])cc2)N1O (stereo not given) do in these assays?
RORgamma inh: 11.2µM*; Luc counter: 2.8%; Gal4-VP16 FLuc: 2.6%

What do the screens show for `Br/C(=N\Nc1nn[nH]n1)c1ccncc1`?
Luc counter: -7.3%[7.66 µM]

Results for COC(=O)c1ccc(C(NC(=O)c2ccccc2)[C@]2(C)C[C@H]2C2CCCCC2)cc1 (stereo not given in full) ?
RORgamma inh: 0.8%; Luc counter: -2.0%; Gal4-VP16 FLuc: 2.3%

What do the screens show for `O=C(O)Cc1ccc2oc(-c3cccnc3)nc2c1`?
RORgamma inh: -17.0%; Luc counter: -0.8%; Gal4-VP16 FLuc: 1.6%

What do the screens show for `COc1ccccc1-c1cn[nH]c1-c1ccc(OCc2ccccc2)cc1O`?
RORgamma inh: 6.31µM*; Gal4-VP16 FLuc: inconclusive

How did O=C(O)c1ccc(S(=O)(=O)N2CCc3ccccc3C2)cc1 do in these assays?
RORgamma inh: -6.5%; Gal4-VP16 FLuc: 6.1%

What do the screens show for `CCCC(=O)NC(=S)Nc1ccccc1C(=O)OC`?
RORgamma inh: 15.8µM*; Luc counter: 1.1%; Gal4-VP16 FLuc: inconclusive

Results for N#CNC(N)=Nc1ccc(Cl)cc1 ?
Luc counter: -9.2%[7.66 µM]

What do the screens show for `O=S(=O)(Nc1ncccn1)c1ccc(NC(=S)NCCc2ccc(Cl)cc2)cc1`?
RORgamma inh: 7.5%; Gal4-VP16 FLuc: -14.3%

Results for Cc1c(Cl)cccc1NC(=S)N1CCc2ccccc2C1 ?
RORgamma inh: 10µM*; Luc counter: -0.2%; Gal4-VP16 FLuc: inconclusive

What do the screens show for `CCCOC(=O)c1ccc(Oc2cn[nH]c2-c2ccc(OCC)cc2O)cc1`?
RORgamma inh: 10µM*; Luc counter: -11.3%; Gal4-VP16 FLuc: inconclusive

Results for CC(=O)Oc1ccc(C(=O)NCc2ccco2)cc1 ?
RORgamma inh: 1.3%; Gal4-VP16 FLuc: 1.7%

What do the screens show for `COC(=O)C1=C(C)C(c2ccc(OC)cc2)NC(=O)N1` (stereo not given)?
RORgamma inh: -19.0%; Luc counter: -0.2%; Gal4-VP16 FLuc: 10.9%

Results for O=C(NC(=S)NCCN1CCOCC1)c1ccc(F)cc1 ?
RORgamma inh: -36.1%; Luc counter: 1.3%; Gal4-VP16 FLuc: 18.3%

Results for Cc1nc(Nc2ccc(C(=O)O)cc2)sc1-c1ccccc1 ?
RORgamma inh: 29.4%; Luc counter: 1.4%; Gal4-VP16 FLuc: -9.5%

What do the screens show for `NC(=S)N/N=C/c1cc([N+](=O)[O-])ccc1Cl`?
RORgamma inh: 25.1µM*; Luc counter: 0.5%; Gal4-VP16 FLuc: -16.7%

What do the screens show for `N#CCN(N=Nc1ccccc1)c1ccccc1`?
RORgamma inh: -0.8%; Gal4-VP16 FLuc: 11.7%

What do the screens show for `C=CCNC(=S)Nc1ccc(C)c(S(=O)(=O)N2CCCCC2)c1`?
RORgamma inh: 11.2µM*; Luc counter: 1.6%; Gal4-VP16 FLuc: -1.5%

How did Cc1csc(/C(C#N)=N/O)n1 do in these assays?
RORgamma inh: 20.1%; Luc counter: -3.6%; Gal4-VP16 FLuc: inconclusive

What do the screens show for `CCOc1ccc(-c2c(C(=O)N/N=C/C3CCCCC3)nnn2-c2nonc2N)cc1`?
RORgamma inh: -18.0%; Gal4-VP16 FLuc: -18.6%

What do the screens show for `CCN(CC)CCn1c(=S)[nH]c2cc(C(=O)NCc3ccccc3Cl)ccc2c1=O`?
RORgamma inh: -13.9%; Gal4-VP16 FLuc: -4.4%

What do the screens show for `CCc1ccc(OCc2ccc(C(=O)OC)o2)cc1`?
RORgamma inh: -11.1%; Gal4-VP16 FLuc: 15.1%

How did CCC(=O)N/C(=N/c1nc(C)cc(C)n1)Nc1ccc(OC)cc1 do in these assays?
RORgamma inh: -11.1%; Luc counter: 2.0%; Gal4-VP16 FLuc: -5.3%

Results for O=C(NCc1ccccc1)c1nc(S(=O)(=O)Cc2ccccc2)ncc1Cl ?
RORgamma inh: 5.01µM*; Gal4-VP16 FLuc: 2.82µM*
